# Measured potencies and affinities stand elsewhere. Activity calls are given as the source filed them.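 Rule for the calls: active = CTGF level falls with dose and the fitted half-maximal dose is at most twice the top valid dose; inconclusive = flat fit with 30 to 70% drop, or a poor fit; inactive = the rest.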
# Experiment: CTGF mRNA reduction in DLD1 cells – cell-based, DLD1 colon cancer, RT-qPCR, cherry-pick, dose response (AID 1053122)
# Settings: DLD1 CTGF mRNA (YAP1 pathway), 24 h; series mostly up to 26 µM
row,SMILES,outcome
1,Cc1ccc(S(=O)(=O)N2CC[C@H]3[C@H](CO)Nc4ccc(-c5cccc(C(=O)N(C)C)c5)cc4[C@H]32)cc1,inactive
2,CC(C)NC(=O)N[C@@H]1CC[C@H](CC(=O)NCCCN(C)C)O[C@@H]1CO,inactive
3,Cc1cccc(-c2ccc([C@@H]3[C@@H](CO)N4CCCCN(S(=O)(=O)c5ccccc5F)C[C@@H]34)cc2)c1,inactive
4,O=C(CC1CC1)N1CC(=O)N2[C@@H](CO)[C@H](c3ccc(/C=C/c4ccccc4)cc3)[C@@H]2C1,inactive
5,Cc1ccc(S(=O)(=O)N2CC[C@@H]3[C@H]2c2cc(-c4cccc(C(=O)N(C)C)c4)ccc2N[C@@H]3CO)cc1,inactive
6,COc1cccc(C#Cc2ccc3c(c2)O[C@@H](CN(C)C(=O)CN2CCOCC2)[C@@H](C)CN([C@@H](C)CO)S3(=O)=O)c1,inactive
7,N#Cc1cccc(-c2ccc3c(c2)[C@@H]2[C@@H](CCN2S(=O)(=O)c2ccc(F)cc2)[C@H](CO)N3)c1,inactive
8,CO[C@H]1CN(C)C(=O)c2cc(NC(=O)Nc3ccccc3F)ccc2OC[C@H](C)N(CCC(F)(F)F)C[C@@H]1C,inactive
9,CC(C)(C)[S@](=O)N1Cc2cc(C(=O)NCCc3ccncc3)nc(-c3cccc(-c4cccc(C#N)c4)c3)c2[C@@H]1CCO,inactive
10,O=C(Nc1ccccc1)[C@@H]1[C@@H](CO)[C@@H]2Cn3c(cccc3=O)[C@H]1N2C(=O)c1ccc(F)cc1,inactive
11,C[C@@H]1CN([C@@H](C)CO)C(=O)c2cccc(NC(=O)c3nc4ccccc4s3)c2O[C@H]1CN(C)C(=O)Nc1ccc2c(c1)OCO2,inactive
12,CC(=O)N1CCCCN2[C@@H](CO)[C@H](c3ccc(-c4ccccc4)cc3)[C@@H]2C1,inactive
13,C[C@H]1CN([C@@H](C)CO)S(=O)(=O)c2ccc(-c3cncnc3)cc2O[C@@H]1CN(C)C(=O)NC1CCCC1,inactive
14,COc1ccc2c3c(n(C)c2c1)[C@H](CO)N(S(C)(=O)=O)CC31CCN(C(=O)Nc2cccc(F)c2)CC1,inactive
15,CC(C)(C)S(=O)N1Cc2cc(C(=O)NCc3ccc4c(c3)OCO4)nc(-c3cccc(-c4cccc(F)c4)c3)c2[C@@H]1CCO (stereo not given in full),inactive
16,O=S(=O)(c1ccccc1)N1CCCCN2[C@H](C1)[C@@H](c1ccc(C#CC3CCCC3)cc1)[C@@H]2CO,inactive
17,CO[C@@H]1CN(C)C(=O)c2cc(NS(=O)(=O)c3ccccc3C)ccc2OC[C@@H](C)N(S(=O)(=O)c2ccccc2)C[C@H]1C,inactive
18,C[C@H](CO)N1C[C@H](C)[C@H](CN(C)Cc2ccc(Oc3ccccc3)cc2)OCc2ccccc2-c2ccccc2C1=O,inactive
19,C[C@H]1CC=CC[C@@H](c2ccc(F)cc2)NC(=O)[C@H](Cc2ccccc2)N(C)C(=O)c2ccccc2O1 (mixture of isomers),inactive
20,Cc1ccc(S(=O)(=O)Nc2ccc3c(c2)CC(=O)N([C@H](C)CO)C[C@@H](C)[C@@H](CN(C)S(=O)(=O)c2ccccc2)O3)cc1,inactive
21,O=C(CC1CC1)N1CC(=O)N2[C@H](CO)[C@@H](c3ccc(C#Cc4cccc(F)c4)cc3)[C@H]2C1,inactive
22,C[C@@H]1CN([C@@H](C)CO)C(=O)CCCn2nncc2CO[C@@H]1CN(C)C(=O)c1cc(-c2ccccc2)on1,inactive
23,O=S(=O)(Cc1ccccc1)N1CC2(C1)[C@H](c1ccccc1)[C@H](CO)N2CC1CCCC1,inactive
24,O=C(Nc1ccc2c(c1)[C@H]1C[C@@H](CC(=O)N3CCc4ccccc4C3)O[C@H](CO)[C@H]1O2)c1ccc2c(c1)OCO2,inactive
25,COc1ccc([C@H]2C/C=C\C[C@@H](c3ccc4c(c3)OCO4)NC(=O)[C@@H](c3ccccc3)CC(=O)N2)c(OC)c1,inactive
26,CC(C)(C)[S@@](=O)N1Cc2cc(C(=O)NCCc3ccncc3)nc(-c3cccc(-c4cccc(C#N)c4)c3)c2[C@H]1CCO,inactive
27,C[C@H](O)C#Cc1ccc([C@H]2[C@@H](CO)N3CCCCN(C(=O)c4ccc5c(c4)OCO5)C[C@@H]23)cc1,inactive
28,Cc1ccccc1-c1ccc([C@H]2[C@@H](CO)N3CCCCN(S(=O)(=O)Cc4ccccc4)C[C@@H]23)cc1,inactive
29,Cc1ccc(S(=O)(=O)Nc2ccc3c(c2)C(=O)N([C@H](C)CO)C[C@@H](C)[C@H](CN(C)S(=O)(=O)c2cccs2)OCCCC[C@@H](C)O3)cc1,inactive
30,C[C@@H]1CN([C@@H](C)CO)C(=O)c2ccccc2-c2ccccc2CO[C@H]1CN(C)C(=O)Nc1cccc(C(F)(F)F)c1,inactive
